Measured values: ChEMBL document CHEMBL3988442, “University of Dundee, Small-Polar-MMV Screening Library” (2021)

target: Shiga toxin 2 (Escherichia coli O157:H7) (UniProt P09385+P09386); experiment: E. coli 0.157:H7 Shiga Toxin SOP - stx2 screening assay; type: functional; parameters: scale not given: direction of the effect not stated beside the values; conditions: 30 µM

Compound	Percent Effect
Cc1cc(C)c(CNC(=O)N2CCN(c3ncccn3)CC2)c(=O)[nH]1	-6.87%
CCc1ncncc1C(=O)N1CCN(Cc2c(C)noc2C)CC1	36.8%
Cc1cc(C)n(Cc2cccc(C(=O)NCCN3CCOCC3)c2)n1	-69.3%
N#Cc1ccnc(N2CCN(CC(O)c3cccc(F)c3)CC2)c1 (stereo not given)	5.66%
Cn1nnc2c1CCN(Cc1nccs1)C2COCc1ccccc1 (stereo not given)	-58%
O=C(NCC1OCCc2cn(CC3CC3)nc21)c1ccsc1 (stereo not given)	-12.1%
Cc1nsc(NC(=O)N2CCN(Cc3ccc(F)cc3)C(=O)C2)n1	-7.74%
Cc1oc(C)c(C(=O)NCc2ccccn2)c1C	26.9%
c1coc(CN2Cc3nccn3CC(Cn3cncn3)C2)c1 (stereo not given)	-9.64%
Cc1ccc(-c2ncc(C(=O)NCCNc3ncccn3)s2)c(C)c1	-13.5%
Cc1cnn(CC2CCCCN2CC(=O)NCc2ccccn2)c1 (stereo not given)	0.25%
CC(C)c1noc(CCC(=O)NCC2CCOC2)n1 (stereo not given)	-7.84%
CN1CCN(Cc2cn3c(n2)CN(Cc2cccnc2)CC3)CC1	-10.7%
CN1CCCC1c1ccc(C(=O)N2CCc3ccccc3C2)s1 (stereo not given)	-38.1%
COc1ccc(CN2CCc3ncnc(OC(C)C)c3CC2)cc1	-9.16%
O=C(NCCNCC1CNc2ccnn2C1)c1ccc(F)cc1 (stereo not given)	-25.2%
O=C1CC[C@@H]2[C@@H](CCN2C(=O)c2ccsc2)N1CC1CC1	1.28%
CCc1ccc(-n2c(=O)[nH]c3nc(N4CCSCC4)ncc3c2=O)cc1	-13.5%
CNC(=O)CCNC(=O)c1cccc(Cn2nc(C)cc2C)c1	-15.4%
O=C(c1ccccc1OCC1CC1)N1CCCC(n2ccnc2)C1 (stereo not given)	-13.9%

Compound	Percent Effect
Cc1ccc(N2CC[C@H]3O[C@@H](C(=O)NCc4ccco4)CC[C@H]32)nn1	-10.5%
Cc1nn2cccnc2c1C(=O)N1CCCC(Nc2ccccc2)C1 (stereo not given)	8.26%
c1cc(CNCC2CNc3ccnn3C2)cc(N2CCCCC2)n1 (stereo not given)	-110%
Cn1cnnc1C1CCCN(C(=O)c2cnc3ccccc3n2)C1 (stereo not given)	36.5%
CN(C)c1cncc(C2CCN(C(=O)CO)CC2)n1	7.95%
Cc1nc(CN2CCCC(NCc3c(C)nc4sccn34)C2)no1 (stereo not given)	-20.2%
O=c1cc(Cn2cncn2)nc2n1CCCN(CC1CC1)C2	-0.568%
COc1ccccc1C(=O)NC(C)CC(=O)O (stereo not given)	-19.9%
Cc1nc2c(c(C)c1CC(=O)Nc1cccc(C#N)c1)c(=O)[nH]n2C	5.09%
O=c1cc2c(nn1CN1CCN(c3ccccc3)CC1)CCC2	-14%
Cn1nc2c(cc1=O)CN(Cc1nc(C(C)(C)C)no1)CC2	0.187%
CCNc1cc2c(nn1)CCN(C(=O)c1cccc3c1OCCO3)C2	-25.7%
c1ccc2sc(N3CCOC(Cn4cccn4)C3)nc2c1 (stereo not given)	12.4%
FC(F)(F)c1cc(N2CCc3ncnc(NC4CC4)c3CC2)ncn1	-15.2%
O=C(Cc1csc(-c2ccco2)n1)N1CCN(c2cnccn2)CC1	-70.6%
CC(c1ccc(Cl)cc1)N1CCN(CCS(C)(=O)=O)CC1 (stereo not given)	1.09%
CC(C)c1cnc(CNc2c(F)cccc2-n2cccn2)o1	9.22%
CCOc1ccnc(N2CCN(C(=O)c3cccnc3O)CC2)n1	6.95%
Cc1noc(C2CCN(C(=O)c3c(C)noc3C)CC2)n1	-6.04%
CCc1ncnc2c1CCN(Cc1ccccn1)CC2	-29.9%
